The campaign covered roughly 360,000 compounds. About 7,500 (2.1%) were called active. About 8% were inconclusive and are not listed. Calls come from the whole dose curve; as a rule, active = well fitted cell-killing curve with a large enough effect; inconclusive = small, poorly fitted or top-dose-only effect, or effect the other way, or another doubt; inactive = no such curve, though single readings can be large or run the other way. Many of the other results were omitted from the sample, so actives are more common in it than they were.
Experiment: qHTS for induction of synthetic lethality in tumor cells producing 2HG: qHTS for the HT-1080-IDH1KD cell line;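 for activity, negative = toxicity: 0% = DMSO wells and -100% = cell-free medium wells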
Conditions: HT-1080 IDH1 knockdown viability, ATP luminescence, 48 h; series mostly up to 46.1 µM; activity, negative = toxicity: at the top concentration
Procedure, shortened: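 % activity derives from luminescence (CellTiter-Glo), normalised to DMSO and no-cell wells. HT-1080-IDH1KD cells, 750/well, had 48 h compound exposure at 37 °C.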
For `CC(=O)c1ccc(Nc2nc(C(N)c3ccccc3)cs2)cc1` (stereo not given), the “activity, negative = toxicity” value was -10% (inactive). For `Clc1ccccc1Nc1nc(NCc2cccs2)nc2ccsc12`, the “activity, negative = toxicity” value was 1.77% (inactive). With `O=C(OCc1ccccc1)N1CCC2CC1c1ccc(-c3ccc4c(c3)OCO4)cc12` (stereo not given) the “activity, negative = toxicity” value was 3.84% (inactive). In the case of `O=C(c1cccc([N+](=O)[O-])c1)N1CCN(Cc2ccccc2)CC1`, the “activity, negative = toxicity” value is reported as 15.1% (inactive). In the case of `COC(=O)c1ccc(COc2ccc(/C=N/NC(=O)C(=O)Nc3ccc(OC)cc3)cc2OC)o1`, the “activity, negative = toxicity” value is reported as 4.05% (inactive). For `O=[N+]([O-])c1cccc(C=NN=Cc2ccccc2O)c1`, the “activity, negative = toxicity” value was 7.79% (inactive). In the case of `NS(=O)(=O)c1ccc(NC(=O)CSc2nnc3c(n2)[nH]c2ccccc23)cc1`, the “activity, negative = toxicity” value is reported as 0.787% (inactive). In the case of `COc1ccc(CN2C(=O)C(CC(=O)NCCCCc3ccccc3)CC(C(=O)N3CCOCC3)=C2C)cc1` (stereo not given), the “activity, negative = toxicity” value is reported as 8.09% (inactive). For `CCc1cc(C(=O)N(CC)CC(=O)Nc2c(F)cccc2F)sc1C`, the “activity, negative = toxicity” value was 1.16% (inactive). For `C[C@H]1Cn2cnc(C(=O)N[C@H](C)c3ccccc3)c2C(=O)N1`, the “activity, negative = toxicity” value was 1.93% (inactive). In the case of `O=C(CCc1ccc(O)cc1)NN=Cc1cc(Br)ccc1O`, the Potency is reported as 16.4 µM (active). In the case of `CC(CC(=O)O)C(=O)c1ccc(Cl)c([N+](=O)[O-])c1` (stereo not given), the “activity, negative = toxicity” value is reported as 2.94% (inactive). For `Cc1ccc(OCC(=O)Nn2cnc3ccccc32)cc1`, the “activity, negative = toxicity” value was -17.9% (inactive). In the case of `CCCCN1CC(COCc2ccccc2)OCCS1(=O)=O` (stereo not given), the “activity, negative = toxicity” value is reported as 8.5% (inactive). With `COc1ccc2nc(-c3ccccn3)ccc2c1` the “activity, negative = toxicity” value was -16% (inactive). For `COc1ccc(/C(N)=N/OC(=O)Cc2ccccc2)cc1`, the “activity, negative = toxicity” value was 12.4% (inactive). For `CC(C)(C)NC(=O)NC(=O)COC(=O)Cc1ccc(Cl)cc1Cl`, the “activity, negative = toxicity” value was -14.2% (inactive). With `CC1(C(=O)Nc2cccc3c2CCCC3)CCN1C(=O)C1(c2ccccc2)CC1` (stereo not given) the “activity, negative = toxicity” value was -21.8% (inactive). In the case of `Cc1ccc(Oc2cnn(-c3ccccc3)c(=O)c2Br)cc1`, the “activity, negative = toxicity” value is reported as -18.1% (inactive). In the case of `CC/C(=N\NC(=S)NC(C)C)c1ccc(OC(F)F)cc1`, the “activity, negative = toxicity” value is reported as -1.89% (inactive). With `O=C(NCC(F)(F)F)c1ccc(S(=O)(=O)NCCc2ccc3c(c2)OCCO3)cc1` the “activity, negative = toxicity” value was 0.85% (inactive). In the case of `Cc1ccc2nc(N(CCN(C)C)C(=O)C3=COCCO3)sc2c1`, the “activity, negative = toxicity” value is reported as 0.447% (inactive). In the case of `CCc1ccccc1OCC(=O)Nc1ccc(C)c(S(=O)(=O)N2CCCCCC2)c1`, the “activity, negative = toxicity” value is reported as -17.9% (inactive). For `COC(=O)CSC1=C(C#N)C(c2ccccc2OC)C(C(=O)OC)C(=O)N1` (stereo not given), the “activity, negative = toxicity” value was 5.07% (inactive). With `O=C(NCCC1CCCCN1S(=O)(=O)c1cccs1)C(=O)Nc1ccc(F)cc1F` (stereo not given) the Potency was 14.6 µM (active). With `Cc1ccccc1OCCOc1ccc([N+](=O)[O-])cc1/C=N/n1cnnc1` the Potency was 4.61 µM (active). In the case of `CCc1nc2c(OCCOc3ccccc3)cccn2c1N(C)C(=O)c1ccccc1F`, the “activity, negative = toxicity” value is reported as 5.45% (inactive). With `CC(C)CC[n+]1ccn(C2=C([O-])c3ccccc3C(=O)/C2=N\S(=O)(=O)c2ccccc2)c1` the Potency was 11.2 µM (active). For `COc1cc(-c2nnc(NC(=O)CS(=O)(=O)c3ccc(Cl)cc3)o2)cc(OC)c1OC`, the “activity, negative = toxicity” value was -18.1% (inactive). With `CC(C)C[C@@H]1Cc2[nH][nH]c(=O)c2[C@H](CCc2ccccc2)O1` the “activity, negative = toxicity” value was -20% (inactive). For `O=C(/C(=C/c1cccc(Cl)c1)c1nc2ccccc2[nH]1)c1ccccc1`, the Potency was 3.26 µM (active). With `Cn1c(=O)c2cc(NC(=O)NCCc3cccs3)ccc2n1Cc1cccc(C(F)(F)F)c1` the “activity, negative = toxicity” value was -29% (inactive). With `COc1ccc(CN(C)C(=O)CC(c2ccccc2)c2ccccc2)cc1` the “activity, negative = toxicity” value was -14.7% (inactive). In the case of `CC(=O)Nc1cccc(-c2ccnc3c2CC(C)(C(=O)NCc2ccccc2)O3)c1` (stereo not given), the Potency is reported as 0.651 µM (active). In the case of `CCC(=O)N1Cc2cc(C(=O)NCc3cccc(F)c3)nc(-c3cccc(C4=CCCC4)c3)c2[C@H]1CCO`, the “activity, negative = toxicity” value is reported as -24.6% (inactive). For `CCOc1ccc(CCN2C(=O)C(=O)N([C@@H](CC(C)C)CN3CCC[C@H]3CN3C(=O)C(=O)NC[C@@H]3Cc3ccccc3)C[C@@H]2CC(C)C)cc1`, the “activity, negative = toxicity” value was 5.05% (inactive). For `CCCc1cc(=O)[nH]c(SCC(=O)OCc2ccccc2)n1`, the “activity, negative = toxicity” value was 0.689% (inactive). For `Cc1ccc(NNC(=O)c2cccs2)cc1Cl`, the Potency was 5.8 µM (active). With `COc1ccc(/C=C/C(=O)Nc2ccc(C34CC5CC(CC(O)(C5)C3)C4)cc2)cc1OC` the Potency was 2.59 µM (active). For `CC1(Oc2ccc(Cl)cc2)CCN(Cc2csc3ccccc23)C1` (stereo not given), the “activity, negative = toxicity” value was 14.1% (inactive). For `CCCCCc1c(-c2ccc(OC)c(OC)c2)ncn1CCc1ccccc1OC`, the Potency was 10.3 µM (active). In the case of `C#CCNC(=O)C[C@@H]1C[C@@]2(C(=O)OCC)CCCC=C2N(Cc2ccco2)C1=O`, the “activity, negative = toxicity” value is reported as 8.96% (inactive). For `CCCCNC(=O)OC1CC2CC1[C@H]1CCCCN1C2=O` (stereo not given in full), the Potency was 25.9 µM (active). In the case of `Nc1nc2c(ncn2[C@@H]2O[C@H](CNS(=O)(=O)N3CCc4ccccc4C3)[C@@H](O)[C@H]2O)c(=O)[nH]1`, the “activity, negative = toxicity” value is reported as 25.9% (inactive). With `CCNC(=O)C1CCCN(C(=O)c2ccc(OC)cc2OC)CC1` (stereo not given) the “activity, negative = toxicity” value was 10.3% (inactive). With `CCOc1ccc(C(C)C)cc1S(=O)(=O)n1nc(C)cc1C` the “activity, negative = toxicity” value was 6.39% (inactive). With `COc1ccccc1-c1cc(NC(C)=O)c2ncc(-c3ccc(F)cc3)n2c1` the “activity, negative = toxicity” value was -16.8% (inactive). With `CCc1nc(C)cn1S(=O)(=O)c1cc([N+](=O)[O-])ccc1Cl` the Potency was 3.26 µM (active). In the case of `C/C(=N\NC(=O)c1ccoc1C)c1ccccc1O`, the Potency is reported as 13 µM (active). With `O=c1c2c3c(sc2n(CCN2CCCC2)c(=O)n1Cc1ccccc1)CCCCC3` the “activity, negative = toxicity” value was -0.168% (inactive). In the case of `Cc1ccccc1C(=O)Nc1ccccc1NC(=O)c1ccccc1C`, the “activity, negative = toxicity” value is reported as 0.652% (inactive). With `CCc1nc2c(OCc3ccccc3)cccn2c1N(C)C(=O)c1ccco1` the “activity, negative = toxicity” value was 6.84% (inactive). With `COc1ccc(S(=O)(=O)NC(=O)C2(C)CCN2C(=O)COc2ccc(Cl)cc2)cc1` (stereo not given) the “activity, negative = toxicity” value was 0% (inactive). For `Cc1ccc(C(=O)N/C(=C/c2ccc(-c3cccc([N+](=O)[O-])c3)o2)C(=O)NCCCN(C)C)cc1`, the Potency was 14.6 µM (active). In the case of `CCCS(=O)(=O)NC(=O)C1(C)CCCN(C(=O)c2ccnc(Cl)c2)C1` (stereo not given), the “activity, negative = toxicity” value is reported as 0.0267% (inactive). With `CC(=O)NC(c1cccc(F)c1)c1nc(-c2cccc(F)c2)cs1` (stereo not given) the “activity, negative = toxicity” value was 0.603% (inactive). In the case of `CC(C)C[C@H](NC(=O)N1CC(=O)Nc2ccccc21)C(=O)N[C@H](Cc1ccccc1)C(=O)O`, the “activity, negative = toxicity” value is reported as 2.48% (inactive). For `OC[C@@H]1CN(Cc2cccs2)C[C@H](n2cnc3c(Nc4ccccc4)ncnc32)O1`, the “activity, negative = toxicity” value was -11% (inactive). In the case of `COc1ccccc1-c1n[nH]nc1C1=CC(=O)CC(C)(C)C1`, the “activity, negative = toxicity” value is reported as 1.75% (inactive). In the case of `CCCNC(=O)c1cc(C2CCCCN2C(=O)OC)on1` (stereo not given), the “activity, negative = toxicity” value is reported as 19.5% (inactive). In the case of `CCOC(=O)C1CCN(CCC(=O)Nc2cccc(C)c2)CC1`, the “activity, negative = toxicity” value is reported as 5.37% (inactive). In the case of `COc1ccc(C)cc1S(=O)(=O)N1CCN(S(=O)(=O)c2cc(C(=O)O)ccc2C)CC1`, the “activity, negative = toxicity” value is reported as 9.87% (inactive). With `COc1ccc(S(=O)(=O)N[C@@H]2C=C[C@@H](CC(=O)N3CCc4ccccc4C3)O[C@@H]2CO)cc1` the “activity, negative = toxicity” value was 18.3% (inactive). With `CCn1c(/C=C/c2ccc([N+](=O)[O-])o2)nc2ccccc2c1=O` the Potency was 2.59 µM (active). With `CCOCCCn1c(NN)nc2ccccc2c1=O` the “activity, negative = toxicity” value was 4.05% (inactive).

— PubChem BioAssay AID686971 (National Center for Advancing Translational Sciences (NCATS), 2013)
Potency is the fitted concentration of half-maximal effect.
